Where “and” joins values, the source holds several entries; their conditions need not be identical. Identical values can stand only once. Results filed as inconclusive are left out. Where a structure was tested more than once in an assay, its records may differ in their call. Calls of active or inactive are those of the source. The calls were made as follows: active = hit-call score of the fitted dose curve at least 0.9, where 1 is the maximum; inconclusive = response in the unintended direction; inactive = score below 0.9.

Experiment [1] in a line: ATG_XTT_Cytotoxicity: Cytotoxicity Assessment in the Attagene TRANS-FACTORIAL HepG2 Assay (AID 2283584).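 As to AC50: cells exposed to compound for 24 h before reading; active means loss of viability signal versus DMSO baseline.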 In outline: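 XTT readout of cell number in transfected HepG2 cells, 24 h post-dosing; DMSO serves as negative control and baseline, with activity taken as loss of viability signal.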
Experiment [2] is described as follows: TOX21_p53_BLA_p2_viability: Viability Assessment in the Tox21 HCT-116 p53 Agonism Beta-lactamase Assay, Phase 2 (AID 2283591).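 Also: compound exposure lasted 16 h at 37 °C; actives lower the ATP signal meaning cytotoxicity.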 Summed up:
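Cytotoxicity readout: CellTiter-Glo ATP luminescence, 30 min at room temperature, after the beta-lactamase read. Cells were HCT116 exposed 16 h at 37C to compounds pin-transferred at 217-fold dilution from DMSO stocks.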

The target of experiment [3] is Cellular tumor antigen p53 (Homo sapiens) (UniProt P04637). The experiment is described as follows: TOX21_p53_BLA_p2_ratio: Tox21 HCT-116 p53 Agonism Beta-lactamase Assay, Ratio, Phase 2 (AID 2283592). In outline:
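In this cell-based reporter format, HCT116 cells were dosed with chemicals delivered from DMSO by 217-fold dilution and incubated 16 h at 37C. Emission at 460 and 530 nm after 2 h CCF4-AM loading provided the ratio, fitted upward versus DMSO.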

Experiment [4] is described as follows: TOX21_p53_BLA_p3_viability: Viability Assessment in the Tox21 HCT-116 p53 Agonism Beta-lactamase Assay, Phase 3 (AID 2283593).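 Also: cells exposed to compound for 16 h before reading.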 Summed up:
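Cellular ATP was quantified by CellTiter-Glo luminescence, read after 30 min at room temperature. Beforehand, HCT116 cells (4000/well) received compound 5 h post-seeding, 217-fold diluted from DMSO, then incubated 16 h at 37C.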

Experiment [5] deals with Cellular tumor antigen p53 (Homo sapiens) (UniProt P04637). The experiment is described as follows: TOX21_p53_BLA_p3_ratio: Tox21 HCT-116 p53 Agonism Beta-lactamase Assay, Ratio, Phase 3 (AID 2283596). In outline:
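HCT116 p53-bla cells (4000/well) given compound in DMSO (217-fold dilution) after 5 h, incubated 16 h at 37C. CCF4-AM substrate 2 h at room temperature; 460/530 nm emission ratio, gain fitted against DMSO.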

A short description of experiment [6]: TOX21_p53_BLA_p4_viability: Viability Assessment in the Tox21 HCT-116 p53 Agonism Beta-lactamase Assay, Phase 4 (AID 2283597).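 Also: hits lower the luminescence signal meaning cytotoxicity.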 In outline: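 We seeded HCT116 p53 reporter cells at 4000/well and waited 5 h. We then added compounds in DMSO at a 217-fold dilution and incubated for 16 h. Viability was read as CellTiter-Glo luminescence after 30 min at RT.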
Experiment [7] has as its target Cellular tumor antigen p53 (Homo sapiens) (UniProt P04637). The experiment is described as follows: TOX21_p53_BLA_p5_ratio: Tox21 HCT-116 p53 Agonism Beta-lactamase Assay, Ratio, Phase 5 (AID 2283599). In outline:
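Beta-lactamase reporter ratio (blue 460 nm over green 530 nm, 405 nm excitation) after 2 h CCF4-AM loading, in HCT-116 cells exposed 16 h at 37 C to compounds pinned at 217-fold dilution. Increases relative to DMSO baseline scored.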

Experiment [8] in a line: TOX21_p53_BLA_p5_viability: Viability Assessment in the Tox21 HCT-116 p53 Agonism Beta-lactamase Assay, Phase 5 (AID 2283600). In outline:
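Compounds, pinned from DMSO at 217-fold dilution, were left on the cells for 16 h. The viability endpoint was ATP content measured by CellTiter-Glo luminescence, where falling signal reflects cytotoxicity.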

In experiment [9] the target is Cellular tumor antigen p53 (Homo sapiens) (UniProt P04637). Briefly: TOX21_p53_BLA_p4_ratio: Tox21 HCT-116 p53 Agonism Beta-lactamase Assay, Ratio, Phase 4 (AID 2283601). Summed up: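 Signal is the blue/green (460nm/530nm) ratio of cleaved versus uncleaved CCF4-AM substrate, read after 2 h substrate loading. Cells were HCT116 carrying the p53-responsive beta-lactamase reporter, dosed 16 h at 37C, 5% CO2; CellTiter-Glo measured in parallel.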
Cellular tumor antigen p53 (Homo sapiens), sequence (P04637 whole entry, looked up): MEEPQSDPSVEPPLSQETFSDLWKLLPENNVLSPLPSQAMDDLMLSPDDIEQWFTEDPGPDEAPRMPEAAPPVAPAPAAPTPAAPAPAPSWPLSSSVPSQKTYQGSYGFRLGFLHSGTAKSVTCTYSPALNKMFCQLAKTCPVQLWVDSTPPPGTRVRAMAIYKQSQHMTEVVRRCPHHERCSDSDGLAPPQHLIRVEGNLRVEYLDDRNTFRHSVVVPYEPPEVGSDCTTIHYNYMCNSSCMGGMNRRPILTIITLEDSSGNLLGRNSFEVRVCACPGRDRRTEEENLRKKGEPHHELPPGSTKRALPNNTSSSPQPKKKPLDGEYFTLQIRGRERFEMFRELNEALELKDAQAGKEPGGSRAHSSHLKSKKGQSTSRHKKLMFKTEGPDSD

Consider `Cc1ncc[nH]1`, for which the call in [1], in [2], in experiment [3], in experiment [4], in [5] and in [6] was inactive. Besides, in [7], the outcome was inactive.
Take `Oc1c(Cl)cc(Cl)c(Cl)c1Cc1c(O)c(Cl)cc(Cl)c1Cl`: the result in [1], in [2], in experiment [4] and in experiment [8] was inactive. The AC50 is 9.14 µM (active) and 38.7 µM (active) in experiment [2]; 10.3 µM (active) and 583 nM (active) and 984 nM (active) in experiment [3]; 39.9 µM (active) and 568 nM (active) in experiment [4]; 19.5 µM (active) and 446 nM (active) and 1.07 µM (active) in [5]; 36.9 µM (active) and 49.3 µM (active) and 1.62 µM (active) in experiment [6]; 13.8 µM (active) and 26.4 µM (active) and 18.6 µM (active) in experiment [7]. The AC50 in experiment [9] is 42.2 µM (active) and 43.5 µM (active) and 6.65 µM (active).
With `CN(C)CCOc1ccc(/C(=C(/CCCl)c2ccccc2)c2ccccc2)cc1`, the AC50 in [1] is 24.6 µM (active); in [2], 58.1 µM (active); in [3] it was 74.9 µM (active); in experiment [4], 66.3 µM (active); in experiment [6], 49.8 µM (active) and 37 µM (active); in [7] it was 74 µM (active). In addition, the AC50 was 59.8 µM (active) in experiment [8]; 72.9 µM (active) and 39 µM (active) in [9]. Besides, the call in [2], in [3], in experiment [4], in experiment [5], in experiment [7] and in experiment [8] was inactive.
As to `CC1(C)COCN1`, the call in experiment [1] was inactive.
In the case of `O=[N+]([O-])c1ccc(O)cc1C(F)(F)F`, the compound was called inactive in [1], in [2], in experiment [4], in [6] and in [8]. The concentration at half-maximal activity (AC50) in experiment [3] was 28.2 µM (active); in experiment [5], 42 µM (active); in experiment [7] it was 30.7 µM (active).
In the case of `Nc1c(S(=O)(=O)O)cc(Br)c2c1C(=O)c1ccccc1C2=O`, the compound was called inactive in experiment [1].
As for `CC(=O)Nc1ccc(C(=O)CCl)cc1`, the compound was called inactive in experiment [1], in experiment [2], in experiment [3], in experiment [4], in experiment [5] and in experiment [7]. In addition, the outcome in experiment [8] and in [9] was inactive. In addition, the AC50 was 76.7 µM (active) in experiment [3], 29.9 µM (active) in [5], 20.9 µM (active) in experiment [7] and 79.4 µM (active) in experiment [9].
Turning to `C=C(C)[C@H]1CC=C(C)C(=O)C1`, in experiment [1], the call was inactive.
Take `ClC(c1ccccc1)(c1ccccc1)c1ccccc1`: in experiment [1], the call was inactive.

The values are drawn from PubChem BioAssay (EPA / NIEHS).
